# For some of these results: Results with a measured potency or affinity are listed apart.
# Assays:
# Design in all cases: scale not given: direction of the effect not stated beside the values
# [1] = molecular target: Protein translocase subunit SecA (Escherichia coli (strain K12)) (UniProt P10408); assay: Assay to Identify E. coli SecA ATPase Inhibitors; assay type: functional; conditions: 30 µM
# [2] = molecular target: T1, Ubiquitin-activating enzyme e1, putative (Leishmania donovani (strain BPK282A1)) (UniProt E9BSI1); assay: Leishmania donovani Ubiquitin Activating Enzyme (LdE1); assay type: functional; conditions: 30 µM
# T1 sequence (whole entry): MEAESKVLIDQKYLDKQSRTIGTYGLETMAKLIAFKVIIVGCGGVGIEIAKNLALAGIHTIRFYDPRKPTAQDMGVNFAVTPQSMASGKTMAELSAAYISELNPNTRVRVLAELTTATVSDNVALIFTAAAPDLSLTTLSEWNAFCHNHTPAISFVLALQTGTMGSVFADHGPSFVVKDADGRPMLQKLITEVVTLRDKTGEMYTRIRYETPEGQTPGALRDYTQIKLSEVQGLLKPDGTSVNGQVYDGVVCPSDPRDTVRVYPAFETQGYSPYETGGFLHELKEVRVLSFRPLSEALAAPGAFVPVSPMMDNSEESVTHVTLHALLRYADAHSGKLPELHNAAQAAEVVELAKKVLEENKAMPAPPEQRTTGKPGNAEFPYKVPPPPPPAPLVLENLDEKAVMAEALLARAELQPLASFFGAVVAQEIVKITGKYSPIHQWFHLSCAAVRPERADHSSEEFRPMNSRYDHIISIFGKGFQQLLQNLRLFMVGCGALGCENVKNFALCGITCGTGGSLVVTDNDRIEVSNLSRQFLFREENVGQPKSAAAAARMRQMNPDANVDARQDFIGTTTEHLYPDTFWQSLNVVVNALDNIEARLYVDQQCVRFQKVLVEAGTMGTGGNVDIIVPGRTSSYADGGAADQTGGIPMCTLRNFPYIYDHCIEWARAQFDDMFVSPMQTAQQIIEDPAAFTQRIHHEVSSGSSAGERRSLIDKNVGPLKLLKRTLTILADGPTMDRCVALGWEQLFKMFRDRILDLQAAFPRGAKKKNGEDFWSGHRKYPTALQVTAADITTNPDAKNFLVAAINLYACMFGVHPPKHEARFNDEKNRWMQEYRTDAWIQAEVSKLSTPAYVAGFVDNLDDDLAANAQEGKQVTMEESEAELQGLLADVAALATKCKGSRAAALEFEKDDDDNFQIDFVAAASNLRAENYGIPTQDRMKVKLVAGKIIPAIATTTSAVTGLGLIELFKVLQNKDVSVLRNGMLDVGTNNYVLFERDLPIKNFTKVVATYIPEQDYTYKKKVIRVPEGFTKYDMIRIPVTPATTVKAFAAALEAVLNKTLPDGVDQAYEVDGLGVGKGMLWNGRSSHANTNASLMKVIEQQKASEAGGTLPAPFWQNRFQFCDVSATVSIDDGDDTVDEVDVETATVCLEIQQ
# [3] = molecular target: AMP-activated protein kinase, AMPK (Homo sapiens) (UniProt P54646+O43741+P54619+Q9UGJ0+Q9Y478+Q13131+Q9UGI9); assay: AMP-dependent Kinase enzyme assay. An in vitro enzyme assay that detects ADP turnover that is directly proportional to AMPK activity. This uses naive AMPK that is activated during the assay with MK-8722; assay type: functional; conditions: 30 µM
# [4] = molecular target: Sialic acid-binding Ig-like lectin 9 (Homo sapiens) (UniProt Q9Y336); assay: Hs-Siglec9 ALPHAscreen SOP 20170721; conditions: 10 µM
# Trypanosoma cruzi = assay: Trypanosoma cruzi phosphomannomutase and mannose-1-phosphate guanylyltransferase assay; assay type: functional; conditions: 10 µM
# [5] = molecular target: T2, Arginase-2, mitochondrial (Homo sapiens) (UniProt P78540); assay: in vitro enzyme assay to detect the production of urea directly proportional to the activity of Arginase II; assay type: functional; conditions: 33.3 µM; further: in the data most compounds retested in dose-response had high values
# T2 sequence (whole entry): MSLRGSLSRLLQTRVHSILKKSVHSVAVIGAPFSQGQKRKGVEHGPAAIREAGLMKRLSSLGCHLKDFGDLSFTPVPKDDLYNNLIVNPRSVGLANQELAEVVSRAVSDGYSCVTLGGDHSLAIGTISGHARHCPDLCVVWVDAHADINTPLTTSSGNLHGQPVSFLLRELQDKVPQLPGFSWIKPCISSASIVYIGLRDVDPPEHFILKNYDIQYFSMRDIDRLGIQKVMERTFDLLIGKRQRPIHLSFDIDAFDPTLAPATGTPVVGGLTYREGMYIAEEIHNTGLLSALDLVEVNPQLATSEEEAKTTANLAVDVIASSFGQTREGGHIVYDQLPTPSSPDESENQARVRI
# [6] = molecular target: T3, Proteasome subunit beta (Trypanosoma cruzi) (UniProt O96673); assay: Trypanosoma cruzi proteasome chymotrypsin-like activity (TcProtChymo) assay.; further: in the data most compounds retested in dose-response had high values; assay type: functional; conditions: 9.37 µM
# T3 sequence (whole entry): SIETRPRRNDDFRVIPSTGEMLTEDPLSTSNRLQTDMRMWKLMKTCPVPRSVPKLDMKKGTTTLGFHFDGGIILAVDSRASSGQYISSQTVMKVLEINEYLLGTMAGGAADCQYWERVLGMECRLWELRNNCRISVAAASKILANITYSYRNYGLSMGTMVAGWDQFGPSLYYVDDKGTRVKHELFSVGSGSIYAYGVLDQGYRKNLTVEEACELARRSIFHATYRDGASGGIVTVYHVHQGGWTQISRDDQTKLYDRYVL
# Homo sapiens = species: Homo sapiens; assay: To identify inhibition of the IFN signalling (Jak-Stat) pathway via expression of an eGFP reporter gene under the control of an IFN-stimulated response element (ISRE) containing MxA promoter.; assay type: functional; conditions: 30 µM
# [7] = molecular target: T4, Tyrosyl-tRNA synthetase, putative (Trypanosoma cruzi (strain CL Brener)) (UniProt Q4DSP6); assay: Trypanosoma cruzi tyrosyl tRNA synthetase (TcYRS) _High Tyrosine SOP; assay type: functional; conditions: 30 µM; further: in the data most compounds retested in dose-response had high values
# T4 sequence (whole entry): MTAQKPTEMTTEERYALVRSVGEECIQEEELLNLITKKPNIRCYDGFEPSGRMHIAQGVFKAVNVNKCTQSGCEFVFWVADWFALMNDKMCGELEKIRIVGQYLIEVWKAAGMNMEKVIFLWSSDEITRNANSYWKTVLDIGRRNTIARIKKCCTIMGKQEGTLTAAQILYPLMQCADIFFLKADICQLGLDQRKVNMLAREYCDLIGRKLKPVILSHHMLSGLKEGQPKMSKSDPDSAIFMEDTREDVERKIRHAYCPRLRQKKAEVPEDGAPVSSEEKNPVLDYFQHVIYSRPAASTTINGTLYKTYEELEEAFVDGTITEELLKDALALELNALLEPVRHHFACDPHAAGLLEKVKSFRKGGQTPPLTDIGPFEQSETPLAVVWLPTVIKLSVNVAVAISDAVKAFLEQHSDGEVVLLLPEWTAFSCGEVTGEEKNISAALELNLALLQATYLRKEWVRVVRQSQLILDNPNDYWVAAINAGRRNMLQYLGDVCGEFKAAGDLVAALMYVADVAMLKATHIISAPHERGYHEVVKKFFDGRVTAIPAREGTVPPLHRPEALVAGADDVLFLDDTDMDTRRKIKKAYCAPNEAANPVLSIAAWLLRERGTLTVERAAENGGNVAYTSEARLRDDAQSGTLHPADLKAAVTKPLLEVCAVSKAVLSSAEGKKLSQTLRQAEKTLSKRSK
# [8] = molecular target: T4, Tyrosyl-tRNA synthetase, putative (Trypanosoma cruzi (strain CL Brener)); assay: Trypanosoma cruzi tyrosyl tRNA synthetase (TcYRS) SOP; assay type: functional; conditions: 30 µM
# [9] = molecular target: Chromo domain-containing protein 1 (Saccharomyces cerevisiae (strain ATCC 204508 / S288c) (Baker's yeast)) (UniProt P32657); assay: ScCHD-1 Enzyme Inhibition Assay; assay type: functional; conditions: 30 µM; further: in the data most compounds retested in dose-response had high values
# Chromo domain-containing protein 1 (Saccharomyces cerevisiae (strain ATCC 204508 / S288c) (Baker's yeast)), sequence (P32657 whole entry, the tested form may be a part): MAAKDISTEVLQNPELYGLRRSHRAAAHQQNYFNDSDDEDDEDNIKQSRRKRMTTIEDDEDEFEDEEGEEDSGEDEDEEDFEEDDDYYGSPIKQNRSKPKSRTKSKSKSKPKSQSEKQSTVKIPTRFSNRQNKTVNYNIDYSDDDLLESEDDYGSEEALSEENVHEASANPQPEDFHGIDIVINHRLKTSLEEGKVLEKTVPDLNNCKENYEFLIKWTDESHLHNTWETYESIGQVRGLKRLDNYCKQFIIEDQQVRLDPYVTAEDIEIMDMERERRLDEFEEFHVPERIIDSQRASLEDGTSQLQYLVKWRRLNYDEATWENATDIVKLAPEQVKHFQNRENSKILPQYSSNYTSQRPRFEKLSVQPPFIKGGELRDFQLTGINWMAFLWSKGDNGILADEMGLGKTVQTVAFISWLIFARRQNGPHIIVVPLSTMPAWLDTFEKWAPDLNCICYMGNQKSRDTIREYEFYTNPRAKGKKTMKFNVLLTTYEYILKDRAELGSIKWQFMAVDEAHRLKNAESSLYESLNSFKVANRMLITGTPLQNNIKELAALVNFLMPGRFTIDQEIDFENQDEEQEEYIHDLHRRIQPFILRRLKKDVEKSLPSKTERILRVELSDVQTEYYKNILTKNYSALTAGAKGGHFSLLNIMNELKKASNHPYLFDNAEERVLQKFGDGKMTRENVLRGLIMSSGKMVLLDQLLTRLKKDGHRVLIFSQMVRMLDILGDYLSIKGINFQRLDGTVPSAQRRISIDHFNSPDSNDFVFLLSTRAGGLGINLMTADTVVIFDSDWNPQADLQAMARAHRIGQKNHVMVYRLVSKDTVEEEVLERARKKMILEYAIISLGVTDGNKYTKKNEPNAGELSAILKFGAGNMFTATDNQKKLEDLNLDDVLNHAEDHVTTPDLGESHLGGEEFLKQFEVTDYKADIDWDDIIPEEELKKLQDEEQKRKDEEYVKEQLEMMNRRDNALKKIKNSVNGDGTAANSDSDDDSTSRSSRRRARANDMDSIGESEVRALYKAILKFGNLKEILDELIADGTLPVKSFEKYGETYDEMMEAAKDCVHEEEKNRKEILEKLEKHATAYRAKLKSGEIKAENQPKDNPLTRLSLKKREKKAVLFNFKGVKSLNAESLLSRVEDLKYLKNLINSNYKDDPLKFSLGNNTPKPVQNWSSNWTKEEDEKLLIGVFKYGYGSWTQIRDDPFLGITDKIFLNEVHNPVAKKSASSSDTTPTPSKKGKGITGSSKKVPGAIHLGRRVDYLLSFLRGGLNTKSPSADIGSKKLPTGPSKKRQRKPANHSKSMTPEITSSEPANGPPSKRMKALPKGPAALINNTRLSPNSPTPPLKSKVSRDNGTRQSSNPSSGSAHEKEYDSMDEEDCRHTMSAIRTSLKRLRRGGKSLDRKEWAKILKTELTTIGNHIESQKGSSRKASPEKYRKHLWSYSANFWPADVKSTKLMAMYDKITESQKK
# Sialic acid-binding Ig-like lectin 9 (Homo sapiens), sequence (Q9Y336 whole entry): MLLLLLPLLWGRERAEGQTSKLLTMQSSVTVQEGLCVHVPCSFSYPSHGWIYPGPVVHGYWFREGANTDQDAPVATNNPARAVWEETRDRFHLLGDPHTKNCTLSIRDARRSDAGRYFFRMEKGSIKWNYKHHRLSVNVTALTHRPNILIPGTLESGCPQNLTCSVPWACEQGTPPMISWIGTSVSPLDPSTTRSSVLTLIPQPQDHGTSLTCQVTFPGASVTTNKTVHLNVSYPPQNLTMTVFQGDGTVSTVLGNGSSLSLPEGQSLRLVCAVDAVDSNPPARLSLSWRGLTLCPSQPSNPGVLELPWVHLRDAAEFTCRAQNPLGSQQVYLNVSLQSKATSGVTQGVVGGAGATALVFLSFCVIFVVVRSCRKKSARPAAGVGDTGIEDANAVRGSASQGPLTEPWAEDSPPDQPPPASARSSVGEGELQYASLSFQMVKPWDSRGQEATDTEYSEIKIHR
# Protein translocase subunit SecA (Escherichia coli (strain K12)), sequence (P10408 whole entry): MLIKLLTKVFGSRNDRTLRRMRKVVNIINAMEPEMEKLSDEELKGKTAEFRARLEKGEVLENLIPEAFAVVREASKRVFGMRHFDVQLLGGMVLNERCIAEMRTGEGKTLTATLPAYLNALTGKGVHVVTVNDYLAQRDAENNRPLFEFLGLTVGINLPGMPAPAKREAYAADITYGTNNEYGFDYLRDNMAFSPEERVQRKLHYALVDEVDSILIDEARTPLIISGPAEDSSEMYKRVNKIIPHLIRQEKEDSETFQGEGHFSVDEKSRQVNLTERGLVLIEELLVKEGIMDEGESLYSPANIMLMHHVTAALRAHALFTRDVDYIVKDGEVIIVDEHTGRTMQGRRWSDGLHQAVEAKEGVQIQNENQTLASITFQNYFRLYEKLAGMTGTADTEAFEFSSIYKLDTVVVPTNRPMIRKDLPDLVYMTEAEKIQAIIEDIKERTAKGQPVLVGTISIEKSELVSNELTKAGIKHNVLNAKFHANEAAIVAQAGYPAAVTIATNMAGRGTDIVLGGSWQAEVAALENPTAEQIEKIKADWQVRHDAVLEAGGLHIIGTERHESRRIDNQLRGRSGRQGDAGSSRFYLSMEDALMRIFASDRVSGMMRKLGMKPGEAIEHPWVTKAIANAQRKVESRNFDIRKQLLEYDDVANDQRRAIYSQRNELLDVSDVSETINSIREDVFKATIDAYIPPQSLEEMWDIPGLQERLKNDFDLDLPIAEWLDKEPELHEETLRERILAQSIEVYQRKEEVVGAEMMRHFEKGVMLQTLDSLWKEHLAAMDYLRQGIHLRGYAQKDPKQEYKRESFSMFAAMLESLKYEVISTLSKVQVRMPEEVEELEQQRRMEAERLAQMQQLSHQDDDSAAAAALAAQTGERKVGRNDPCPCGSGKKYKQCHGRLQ
SMILES,Percent Effect [1] [%],Percent Effect [2] [%],Percent Effect [3] [%],Percent Effect [4] [%],Percent Effect (Trypanosoma cruzi) [%],Percent Effect [5] [%],Percent Effect [6] [%],Percent Effect (Homo sapiens) [%],Percent Effect [7] [%],Percent Effect [8] [%],Percent Effect [9] [%]
CC(C)NC(=O)N1CC[C@@H]2CN(Cc3cccc(Cl)c3)S(=O)(=O)[C@@H]2CC1,-0.309,8,9.12,-2.2,-7.34,-59.3,13.5,35.6,0,10,-7.22
Cc1nc(NCc2cccnc2)c2c(n1)c(C)nn2C,0.594,7.79,5.87,8.94,2.85,-12.4,7.99,31,6.45,18.5,-2.21
CC(C)c1nnc2n1CCN(C(=O)CN1CCc3sccc3C1)C2,-3.25,5.26,-8.35,-4,7.71,4.6,-2.34,0.728,3.43,7.32,-5.85
O=C(Cn1nc(-c2ccc(F)cc2)oc1=O)NCc1ccc(F)cc1,0.533,10.5,-7.15,-1.53,-7.52,-6.9,13.4,21,0.49,7.32,-14.3
CC(NC(=O)COc1ccc(F)cc1)c1nnc2n1CCCCC2 (stereo unspecified),-3.7,16.2,-13.2,13.2,5.19,-8.02,0.36,0.906,4.43,18.5,-14.6
COc1ccc(CN(C)Cc2nc3c(cnn3C)c(=O)[nH]2)cc1OC,-1.17,13.9,4.17,3.18,-3.18,2.8,16.5,11.6,7.29,7.59,-3.45
O=C(Nc1cnn(CCN2CCOCC2)c1)c1ccccc1O,-4.19,26.3,-17.4,2.22,3.57,4.6,16.9,-2.35,6.37,19.5,-12.5
CO[C@H]1CN(C(=O)c2ccc3oc(C)cc3c2)CC[C@@]12CCCO2,-0.467,1.35,11.4,2.79,0.593,-0.696,5.77,-10.3,0,-1.3,-11.8
COc1ccccc1CC(=O)N1CCCC(n2nc(C)cc2C)C1 (stereo unspecified),4.86,0,2.98,-5.42,-1.23,5.32,1.06,2.12,-0.493,-3.8,-0.887
Cc1cc(NC(=O)CN2CCc3nn(C)c(=O)cc3C2)on1,-3.81,6.94,-63.3,-0.594,-1.46,7.06,13.9,0.181,-6.32,-5.13,-4.24
CC(C)(C)C(=O)N1CCC2(COCc3cnc(N4CCOCC4)nc32)C1 (stereo unspecified),-4.89,4,3.79,6.02,-2.36,-7.57,9.06,-1.15,2.12,2.56,-1.68
